# From PubChem
# DT40 TDP1 no CPT: qHTS for Inhibitors of human tyrosyl-DNA phosphodiesterase 1 (TDP1): qHTS in cells in absence of CPT; DT40 Tdp1-/- hTDP1 cells, no CPT, ATP luminescence, 48 h; Potency, µM (series often up to 46.2 µM), for inactives: top-dose activity change, negative = growth inhibition, hits mostly inhibitors; 15% of 420,000 active; AID 686978, 2013; further: potency means the concentration at half of the fitted maximal effect; nearly all actives have a fitted effect of over 55% in size
#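 DT40 Tdp1-/-;hTDP1 cells, no CPT (DMSO vehicle only), 400 cells/well; compounds pin-transferred; ≥48 hr, 37 °C; CellTiter-Glo 30 min RT dark, luminescence read.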
# ELG1 repair inh: blocks ELG1-dependent DNA repair in HEK293T cells. HEK293T ELG1-luciferase reporter, luminescence, 16 h; DNA damage induced by 5-fluorouridine. Potency, µM (top dose mostly 46.1 µM), for the others: at the top dose activity change, negative = inhibition, hits mostly inhibitors. 2.3% of 330,000 active; further: potency means the concentration at half of the fitted maximal effect; nearly all actives have a fitted effect of over 55% in size
#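 Cells (2,000 per well) received 5-fluorouridine plus test compound or DMSO and were incubated 16 hr at 37 °C, 5% CO2. Luciferase activity was read by luminescence 30 min after ONE-Glo addition; signal suppression marked inhibition of damage-induced ELG1 function.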
# HT1080 IDH1KD tx: HT-1080 IDH1 knockdown cell toxicity (counter line); 2% of 360,000 active; Potency, µM (highest dose often 46.1 µM), inactives show at the top dose activity, negative = toxicity, most hits filed as cytotoxic; HT-1080 IDH1 knockdown viability, ATP luminescence, 48 h; AID 686971;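 further: potency means the concentration at half of the fitted maximal effect; 0% = DMSO wells and -100% = cell-free medium wells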
#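 % activity derives from luminescence (CellTiter-Glo), normalised to DMSO and no-cell wells. HT-1080-IDH1KD cells, 750/well, had 48 h compound exposure at 37 °C.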
# HT1080-NT tox: kills 2HG-producing HT-1080-NT fibrosarcoma cells | HT-1080-NT fibrosarcoma viability, CellTiter-Glo ATP luminescence, 48 h | Potency, µM (series often up to 46.1 µM), for the others: at the top dose activity, negative = less viability, most hits filed as cytotoxic | 1.6% of 360,000 active | AID 686970;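 further: NT is the 2HG producing partner of a matched IDH1 knockdown line; potency means the concentration at half of the fitted maximal effect; 0% = DMSO-treated cells and -100% = media-only wells without cells; nearly all actives have a fitted effect of over 55% in size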
#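 HT-1080-NT; 750 cells/well; 5% FBS RPMI; 48 h compound, 37 degrees C; CellTiter-Glo luminescence; curve fitting and curve-class assignment.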
# IL-1B inflam inh: inflammasome signaling inhibition, IL-1 beta readout; AID 743279; 4.7% of 360,000 active; THP-1 LPS/ATP IL-1B secretion, AlphaLISA, 16 h; stronger effect = lower value; activity change, % at 57.5 µM; in the data active means activity change below about -50%; inconclusive means mostly about -30% to -49%
#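 Secreted IL-1B measured by AlphaLISA bead assay after 16 h compound exposure of THP-1 cells; compounds (final up to 57.5 uM) added 1 h before LPS (250 ng/mL) and ATP (1.25 mM) stimulation; lower signal means less secretion.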
# TDP1 cell CPT: growth inhibition of DT40 Tdp1-/-;hTDP1 cells with camptothecin (screen for TDP1 inhibitors). chicken DT40 Tdp1-/-;hTDP1 cells + 20 nM CPT, ATP luminescence, 48 h. Potency, µM (series often up to 46.2 µM), for the others: at the highest dose activity change, negative = growth inhibition, usual class: inhibitors. 12% of 420,000 active; further: potency means the concentration at half of the fitted maximal effect; nearly all actives have a fitted effect of over 55% in size
#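 Chicken DT40 Tdp1-/- cells complemented with human TDP1, 400 cells/well, exposed to compounds plus 20 nM camptothecin for at least 48 h at 37 C; viability read as ATP content by CellTiter-Glo luminescence.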
# Starred values were filed as active, the others as inactive; ? = inconclusive; . = not tested or not shown. This is a sample that favours compounds with a hit; in the whole collection about 19% have one here. Unless noted, the call rests on the fitted dose curve; in most records, active means well fitted curve in the direction sought with a large enough effect; inconclusive means small, poorly fitted or top-dose-only effect, or another doubt; inactive means no such curve, though single readings can be large; an effect the other way counts as inactive or inconclusive. Unless noted, on the % scale 0 is the no-effect control and ±100 the full control effect.
SMILES,DT40 TDP1 no CPT,ELG1 repair inh,HT1080 IDH1KD tx,HT1080-NT tox,IL-1B inflam inh,TDP1 cell CPT
O=C(N/N=C/c1c[nH]c2ccccc12)c1cccc(Cl)c1,-13%,?,5%,2%,-2,-15%
O=C(NC1CCCc2ccccc21)c1ccccc1 (stereo unspecified),?,-3%,-7%,2%,5,-18%
CCCS(=O)(=O)c1nc(S(=O)(=O)c2ccc(C)cc2)c(NC)s1,-14%,.,.,.,.,-3%
CCC1=[N+](CC(=O)c2ccc(Br)cc2)CCn2c(C)ccc21,10µM*,?,-7%,-9%,2,?
CCOc1ccccc1NC(=O)N1c2ccccc2Sc2ccccc21,26µM*,.,.,.,.,?
CCCCOc1ccc2c(c1)C(=O)c1cc(O)ccc1-2,?,?,?,?,-101*,-11%
OC(COCc1ccccc1)CN1CCN(c2ccccc2)CC1 (stereo unspecified),-10%,6%,-10%,-1%,17,-11%
Cn1c(=O)c(=O)n(C)c2cc(S(=O)(=O)CCC(=O)Nc3ccccc3C(F)(F)F)ccc21,-4%,.,-13%,-6%,-1,-12%
Cc1ccc(S(=O)(=O)N(CCc2ccccc2)CC(=O)Nc2cc(C)ccc2C)cc1,16µM*,.,.,.,.,?
Cc1ccc(NC(=O)c2cc(S(=O)(=O)N3CCc4ccccc43)ccc2F)cc1Cl,5.8µM*,.,.,.,.,4.1µM*
COc1ccc(C2(O)CC3CCC(C2)N3c2cc(C)nc(-c3ccccc3)n2)cc1 (stereo unspecified),?,18µM*,?,?,?,?
CCC1=[N+](CC(=O)c2ccc(C)cc2)CCn2c(C)ccc21,2.1µM*,?,?,-13%,-5,2.9µM*
CCOC(=O)c1c(CN2CCNCC2)nc2ccc(Cl)cc2c1-c1ccccc1,4.6µM*,.,?,-16%,-64*,4.6µM*
O=C(c1cccc2ccccc12)C1CCCN(C(=O)C2CCOCC2)C1 (stereo unspecified),-12%,17%,-1%,-3%,-4,?
Cc1ccc(Cn2c(=N)c(C(=O)NCC3CCCO3)cc3c(=O)n4ccccc4nc32)cc1 (stereo unspecified),?,-5%,-20%,-2%,-1,?
COCc1cccc(-c2csc(C(O)c3cccc(OC)c3)n2)c1 (stereo unspecified),?,.,-19%,1%,-18,18µM*
CCOC(=O)c1ccccc1NC(=O)N1CCN2CCCCC2C1 (stereo unspecified),-2%,.,.,.,.,21%
C[N+]1(CC(=O)c2ccc(Cl)cc2)CCOCC1,-11%,.,.,.,.,4%
Clc1ccc(CNCCCSc2ncccn2)cc1Cl,?,-1%,-13%,-11%,-62*,?
Cc1ccc(NC(=O)c2cc(S(=O)(=O)N3CCCc4ccccc43)ccc2F)cc1F,6.5µM*,.,.,.,.,16µM*
CCc1ccc2[nH]c(=O)c(-c3ccccc3)c(O)c2c1,3%,-9%,8%,6%,6,18%
Cn1c(SCc2ccc(F)cc2)nc2ccc(C(=O)NCc3cccc(Cl)c3)cc21,?,.,.,.,.,16µM*
